Test results as given in PubChem BioAssay (Tox21).
Inconclusive results are not listed. Calls of active or inactive are those of the source. Unless noted, calls come from the whole dose curve.

Tests used:
[1] = Nuclear factor erythroid 2-related factor 2/antioxidant responsive element (Nrf2/ARE) small molecule agonists: qHTS cell viability counter screen in human keratinocytes (AID 1919968; active = well fitted curve in the direction sought with a large enough effect in the repeat runs; an effect the other way counts as inactive or inconclusive; note: nearly all actives have a fitted effect of over 55% in size)
Summary of the method: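 Seed 1,500 KeratinoSens cells per well, then incubate 5 h at 37 C/5% CO2. Add compounds in DMSO and incubate 23 h. Add CellTiter-Fluor, wait 1 h and read fluorescence.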

[2] = Nuclear factor erythroid 2-related factor 2/antioxidant responsive element (Nrf2/ARE) small molecule agonists: luciferase reporter gene qHTS assay in human keratinocytes (AID 1919969); note: nearly all actives have a fitted effect of over 35% in size
[3] = biological target: Gonadotropin-releasing hormone receptor (Homo sapiens) (UniProt P30968); test: Human gonadotropin-releasing hormone receptor (GnRHR) small molecule agonists, calcium flux assay in GnRHR-HEK293 cells (AID 1920063); note: nearly all actives have a fitted effect of over 35% in size
Gonadotropin-releasing hormone receptor (Homo sapiens), sequence (P30968 whole entry, looked up): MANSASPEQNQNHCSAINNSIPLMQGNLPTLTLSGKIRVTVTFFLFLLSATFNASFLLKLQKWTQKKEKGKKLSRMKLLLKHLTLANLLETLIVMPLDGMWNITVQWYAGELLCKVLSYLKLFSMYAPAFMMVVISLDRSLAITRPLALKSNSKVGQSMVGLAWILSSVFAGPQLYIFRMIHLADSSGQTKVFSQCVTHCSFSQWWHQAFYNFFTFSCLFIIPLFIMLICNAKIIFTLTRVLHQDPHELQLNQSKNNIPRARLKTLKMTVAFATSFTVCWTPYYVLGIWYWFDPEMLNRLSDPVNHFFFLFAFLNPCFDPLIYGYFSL
Summary of the method: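 Cells: HEK293 stably expressing human GnRHR. Steps: overnight (18 h) culture, 1 h calcium dye loading at 37 C, compound addition, kinetic fluorescence read at 480/540 nm. Each compound tested at 15 concentrations in triplicate.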

[4] = biological target: KiSS-1 receptor (Homo sapiens) (UniProt Q969F8); test: Human kisspeptin (KISS1R) small molecule agonists, calcium flux assay in KISS1R-HEK293 cells (AID 1920064; active = well fitted curve in the direction sought with a large enough effect in the repeat runs; an effect the other way counts as inactive or inconclusive)
KiSS-1 receptor (Homo sapiens), sequence (Q969F8 whole entry, looked up): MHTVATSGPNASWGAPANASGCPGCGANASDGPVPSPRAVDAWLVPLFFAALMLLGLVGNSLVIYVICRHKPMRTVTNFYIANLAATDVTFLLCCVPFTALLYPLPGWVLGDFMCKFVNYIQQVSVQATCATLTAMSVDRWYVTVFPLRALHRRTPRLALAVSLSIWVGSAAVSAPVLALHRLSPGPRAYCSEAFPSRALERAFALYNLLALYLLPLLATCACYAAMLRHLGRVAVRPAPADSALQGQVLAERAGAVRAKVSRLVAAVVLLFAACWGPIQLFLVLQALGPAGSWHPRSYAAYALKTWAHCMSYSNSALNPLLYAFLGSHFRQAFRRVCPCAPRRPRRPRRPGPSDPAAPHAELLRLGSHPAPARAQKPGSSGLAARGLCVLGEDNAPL
Summary of the method: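 Cells plated and incubated 18 h; dye added, 1 h at 37 C; compounds in DMSO pinned in; signal read at 480/540 nm every second for 3 min. Each compound tested at 15 concentrations in triplicate.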

[5] = G protein-coupled receptor (GPCR) small molecule agonists, calcium flux assay: HEK293 wild type cell line counter screen (AID 1920065)
Summary of the method: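 Counter-screen of the Tox21 10K library for non-specific calcium release: dye-loaded cells received compounds in DMSO and were monitored by kinetic fluorescence (480/540 nm, 3 min). Fifteen concentrations, run in triplicate.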

[6] = p53 small molecule agonists, cell-based qHTS assay with human liver microsomes (AID 1963577);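 note: p53 response element beta-lactamase reporter cells with liver microsomes plus NADPH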
Summary of the method: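 Steps: plate p53RE-bla cells, incubate 5 h at 37 C; add compound in DMSO; add microsomes (0.5 mg/mL final) and NADPH (0.5 mg/mL final); incubate 16 h at 37 C; add LiveBLAzer, 2 h RT; read fluorescence.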

[7] = p53 small molecule agonists, cell-based qHTS assay with rat liver microsomes (AID 1963578)
Summary of the method: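 Metabolic activation is supplied by rat liver microsomes with NADPH (each 0.5 mg/mL final). p53RE-bla cells incubate with compound 16 h at 37 C; reporter activity is measured by LiveBLAzer fluorescence.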

[8] = p53 small molecule agonists, cell-based qHTS assay with human liver microsomes: qHTS cell viability counter screen (AID 1963579); note: nearly all actives have a fitted effect of over 45% in size
Summary of the method: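 After the 460/530 nm beta-lactamase read, CellTiter-Glo was added to the same wells and luminescence measured after 30 min at room temperature, giving viability of p53RE-bla cells treated 16 h with compounds plus microsomes and NADPH.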

[9] = p53 small molecule agonists, cell-based qHTS assay with rat liver microsomes: qHTS cell viability counter screen (AID 1963580); note: nearly all actives have a fitted effect of over 45% in size
Summary of the method: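 p53RE-bla HCT-116 cells were exposed 16 h at 37 C to compounds with rat liver microsomes (0.5 mg/mL) and NADPH (0.5 mg/mL). Viability was measured in the same wells as ATP content by CellTiter-Glo luminescence.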

[10] = p53 small molecule agonists, cell-based qHTS assay: qHTS cell viability counter screen (AID 1963581); note: nearly all actives have a fitted effect of over 45% in size
Summary of the method: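 Cells: HCT-116 with p53 response element-driven beta-lactamase. Treatment: 16 h, 37 C, compounds in DMSO. Read: CellTiter-Glo luminescence after 30 min RT.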

[11] = p53 small molecule agonists, cell-based qHTS assay (AID 1963582; active = well fitted activation curve with a large enough effect in the signal ratio in the repeat runs, not every such curve was filed as active; the % refers to the signal ratio)
Summary of the method: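 Quantitative HTS in p53RE-bla cells: after a 5 h settling period, compounds delivered in DMSO were left on cells for 16 h at 37 C, and reporter induction was measured as fluorescence following 2 h substrate loading.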

[12] = biological target: 5-hydroxytryptamine receptor 2A (Homo sapiens) (UniProt P28223); test: 5-hydroxytryptamine receptor 2A (HTR2A) small molecule agonists, cell-based qHTS assay (AID 1963587); note: nearly all actives have a fitted effect of over 30% in size
5-hydroxytryptamine receptor 2A (Homo sapiens), sequence (P28223 whole entry, looked up): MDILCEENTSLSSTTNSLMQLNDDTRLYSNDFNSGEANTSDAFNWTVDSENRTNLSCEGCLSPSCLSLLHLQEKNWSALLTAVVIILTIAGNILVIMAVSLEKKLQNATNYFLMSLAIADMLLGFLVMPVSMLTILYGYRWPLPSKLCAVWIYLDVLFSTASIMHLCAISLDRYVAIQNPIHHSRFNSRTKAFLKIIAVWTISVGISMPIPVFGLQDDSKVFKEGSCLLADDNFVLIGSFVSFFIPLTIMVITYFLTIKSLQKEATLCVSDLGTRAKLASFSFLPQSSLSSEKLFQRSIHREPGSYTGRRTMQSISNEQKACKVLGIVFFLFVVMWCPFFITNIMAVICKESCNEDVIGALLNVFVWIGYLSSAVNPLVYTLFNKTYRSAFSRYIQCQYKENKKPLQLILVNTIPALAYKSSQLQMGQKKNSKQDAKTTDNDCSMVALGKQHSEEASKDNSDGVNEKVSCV
Summary of the method: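 CHO cells stably expressing human HTR2A, plated 18 h, loaded with calcium dye 1 h at 37 C. Agonist mode: compounds added and intracellular calcium fluorescence recorded kinetically for 2 min at 1 sec intervals.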

[13] = biological target: Muscarinic acetylcholine receptor M1 (Homo sapiens) (UniProt P11229); test: Cholinergic receptor muscarinic 1 (CHRM1) small molecule antagonists, cell-based qHTS assay (AID 1963588); note: nearly all actives have a fitted effect of over 40% in size
Muscarinic acetylcholine receptor M1 (Homo sapiens), sequence (P11229 whole entry, looked up): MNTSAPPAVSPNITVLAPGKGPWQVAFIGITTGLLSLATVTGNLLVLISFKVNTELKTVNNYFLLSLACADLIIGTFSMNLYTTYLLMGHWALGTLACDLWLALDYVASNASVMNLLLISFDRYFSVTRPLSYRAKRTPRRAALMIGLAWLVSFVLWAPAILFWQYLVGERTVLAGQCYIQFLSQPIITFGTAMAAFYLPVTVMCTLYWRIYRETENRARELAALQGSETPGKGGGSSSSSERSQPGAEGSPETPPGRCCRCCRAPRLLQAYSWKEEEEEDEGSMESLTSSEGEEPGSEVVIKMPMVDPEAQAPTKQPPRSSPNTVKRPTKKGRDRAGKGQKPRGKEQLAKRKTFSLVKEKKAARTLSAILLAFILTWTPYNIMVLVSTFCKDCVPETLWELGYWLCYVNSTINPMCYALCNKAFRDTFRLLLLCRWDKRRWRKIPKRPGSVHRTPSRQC
Summary of the method: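 CHRM1-CHO calcium-flux assay, antagonist mode. Cells were seeded 18 h, dye-loaded 1 h at 37 C and given compound for 5 min at RT, then acetylcholine was added at 50nM. FDSS fluorescence was read 3 min; 15 concentrations, three runs.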

[14] = biological target: Muscarinic acetylcholine receptor M1 (Homo sapiens) (UniProt P11229); test: Cholinergic receptor muscarinic 1 (CHRM1) small molecule agonists, cell-based qHTS assay (AID 1963589); note: nearly all actives have a fitted effect of over 35% in size
Summary of the method: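 Agonist-mode qHTS in CHO cells stably carrying human muscarinic M1. Intracellular calcium is tracked by fluorescence every second after compound transfer; each compound runs at 15 concentrations in three independent runs.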

[15] = cAMP Responsive Elements (CRE) small molecule agonists, cell-based qHTS assay (AID 1963590)
Summary of the method: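 Agonist mode qHTS in CRE-bla HEK 293T cells: compounds dosed from DMSO for 3 h at 37 C/5% CO2, followed by LiveBLAzer B/G FRET substrate for 2 h at room temperature.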

[16] = cAMP Responsive Elements (CRE) small molecule antagonists, cell-based qHTS assay (AID 1963591; active = well fitted inhibition curve with a large enough effect in the signal ratio in the repeat runs, not every such curve was filed as active; the % refers to the signal ratio)
Summary of the method: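 Antagonist mode: test compounds are co-incubated with the adenylyl cyclase activator NKH477 (0.25 uM final) on CRE-bla HEK293T cells for 3 h at 37 °C, followed by LiveBLAzer substrate loading.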

[17] = biological target: Beta-2 adrenergic receptor (Homo sapiens) (UniProt P07550); test: Adrenergic beta2 receptor (ADRB2) small molecule antagonists, cell-based qHTS assay (AID 1963592); note: series mostly up to about 92 µM; nearly all actives have a fitted effect of over 50% in size
Beta-2 adrenergic receptor (Homo sapiens), sequence (P07550 whole entry, looked up): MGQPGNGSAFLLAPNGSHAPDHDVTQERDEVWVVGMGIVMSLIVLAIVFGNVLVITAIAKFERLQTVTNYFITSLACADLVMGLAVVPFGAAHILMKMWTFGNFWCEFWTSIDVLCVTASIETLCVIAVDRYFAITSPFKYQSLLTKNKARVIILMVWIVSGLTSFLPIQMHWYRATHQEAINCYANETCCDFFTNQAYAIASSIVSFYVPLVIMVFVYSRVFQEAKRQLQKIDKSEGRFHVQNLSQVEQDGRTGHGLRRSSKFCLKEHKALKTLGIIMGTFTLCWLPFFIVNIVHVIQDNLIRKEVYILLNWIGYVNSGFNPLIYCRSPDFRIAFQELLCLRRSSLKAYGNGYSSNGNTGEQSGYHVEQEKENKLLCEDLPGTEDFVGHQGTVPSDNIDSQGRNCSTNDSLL
Summary of the method: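 Cells (CHO, stable ADRB2 overexpression) incubated 18-20hr at 37C; compounds added from DMSO; agonist mix (1nM isoproterenol, 100uM IBMX, 25uM Ro-20-1724) added; 0.5hr RT; d2-cAMP and anti-cAMP-cryptate added; 1hr RT; 665/615 nm read.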

[18] = biological target: D(2) dopamine receptor (Homo sapiens) (UniProt P14416); test: Dopamine D2 receptor (DRD2) small molecule agonists, cell-based qHTS assay (AID 1963594); note: nearly all actives have a fitted effect of over 35% in size
D(2) dopamine receptor (Homo sapiens), sequence (P14416 whole entry, looked up): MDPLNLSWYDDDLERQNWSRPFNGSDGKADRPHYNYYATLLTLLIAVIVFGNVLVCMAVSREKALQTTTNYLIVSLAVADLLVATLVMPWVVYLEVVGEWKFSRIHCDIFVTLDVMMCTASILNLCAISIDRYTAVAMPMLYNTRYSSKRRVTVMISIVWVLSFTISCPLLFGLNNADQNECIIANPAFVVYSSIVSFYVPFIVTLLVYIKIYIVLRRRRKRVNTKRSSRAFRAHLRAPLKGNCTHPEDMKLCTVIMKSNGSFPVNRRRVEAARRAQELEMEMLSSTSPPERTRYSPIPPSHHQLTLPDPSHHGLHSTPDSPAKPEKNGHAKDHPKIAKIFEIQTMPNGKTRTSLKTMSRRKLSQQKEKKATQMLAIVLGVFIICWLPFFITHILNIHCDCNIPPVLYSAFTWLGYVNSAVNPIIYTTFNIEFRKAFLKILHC
Summary of the method: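 HEK293 cells stably expressing human DRD2, pre-treated with PDE inhibitor Ro20-1724 (0.1 mM final) and compound 10 min at room temperature, then stimulated with NKH477 (200nM […]) for 30 min. cAMP read by HTRF (665/620 nm).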

[19] = biological target: D(2) dopamine receptor (Homo sapiens) (UniProt P14416); test: Dopamine D2 receptor (DRD2) small molecule antagonists, cell-based qHTS assay (AID 1963595; active = well fitted inhibition curve with a large enough effect in the signal ratio in the repeat runs, with a control signal flat; the % refers to the signal ratio)
Summary of the method: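 Antagonism was scored as restored cAMP in HEK293-DRD2 cells. These cells were stimulated with 200 nM NKH477 and 12 nM quinpirole for 30 min at room temperature, in the presence of 0.1 mM Ro20-1724.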
% is set by controls: 0 for no effect and ±100 for the full control effect.

Nc1c2c(nc3ccccc13)CCCC2O (stereo unspecified)
inactive: Potency [1] | Potency [2] | Potency [3] | outcome [4] | outcome [5] | Potency [6] | Potency [7] | Potency [8] | Potency [9] | Potency [10] | Potency [11] | Potency [12] | Potency [13] | Potency [14] | Potency [15] | Potency [16] | Potency [17] | Potency [18] | Potency [19]

CCCCCCCCCCCCC
inactive: Potency [1] | Potency [2] | Potency [3] | outcome [4] | outcome [5] | Potency [6] | Potency [7] | Potency [8] | Potency [9] | Potency [10] | Potency [11] | Potency [12] | Potency [13] | Potency [14] | Potency [15] | Potency [17] | Potency [18] | Potency [19]

CC(C)(C)N(CCO)CCO
inactive: Potency [1] | Potency [2] | Potency [3] | outcome [4] | outcome [5] | Potency [6] | Potency [7] | Potency [8] | Potency [9] | Potency [10] | Potency [11] | Potency [12] | Potency [13] | Potency [14] | Potency [15] | Potency [16] | Potency [17] | Potency [18] | Potency [19]

CN(C)CCN(C)CCN(C)C
inactive: Potency [1] | Potency [2] | Potency [3] | outcome [4] | outcome [5] | Potency [6] | Potency [7] | Potency [8] | Potency [9] | Potency [10] | Potency [11] | Potency [12] | Potency [13] | Potency [14] | Potency [15] | Potency [16] | Potency [17] | Potency [18] | Potency [19]

CN1CCN(c2c(F)cc3c(=O)c(C(=O)O)cn4c3c2OCN4C)CC1
inactive: activity change, negative = cytotoxicity [1] 9.2% [at 19 µM] | activity, positive = activation [2] -3.8% [at 19 µM] | activity change [3] 0.0141% [at 11.8 µM, hits give high values] | activation [4] -1.38% [at 15.8 µM] | activation [5] -0.0119% [at 11.8 µM] | activation [6] 0.808% [at 13.5 µM] | activation [7] -0.432% [at 13.6 µM] | activity change, negative = cytotoxicity [8] -4.82% [at 13.5 µM] | activity change, negative = cytotoxicity [9] -2.46% [at 13.5 µM] | activity change, negative = cytotoxicity [10] 0.627% [at 13.5 µM] | activation [11] -0.645% [at 13.5 µM] | activation [12] -1.68% [at 15.9 µM] | activity, negative = inhibition [13] -0.388% [at 12.6 µM] | activation [14] -0.139% [at 15.8 µM] | activity change, negative = inhibition [16] -9.33% [at 18.9 µM] | activity change, negative = inhibition [17] 2.14% [at 19 µM] | activation [18] 11.6% [at 19 µM] | activity change, negative = inhibition [19] 2.83% [at 18.9 µM]

CCC(C)(C)C(=O)O
inactive: Potency [1] | Potency [2] | Potency [3] | outcome [4] | outcome [5] | Potency [6] | Potency [7] | Potency [8] | Potency [9] | Potency [10] | Potency [11] | Potency [12] | Potency [13] | Potency [14] | Potency [15] | Potency [16] | Potency [17] | Potency [18] | Potency [19]

Cc1ccc(CCn2c3c(c4cc(Cl)ccc42)CN(C)CC3)cn1
inactive: Potency [1] | Potency [2] | Potency [3] | outcome [4] | outcome [5] | Potency [6] | Potency [7] | Potency [8] | Potency [9] | Potency [10] | Potency [11] | Potency [12] | Potency [13] | Potency [14] | Potency [15] | Potency [16] | Potency [17] | Potency [18] | Potency [19]

O=C(OCCN1CCOCC1)c1cccnc1Nc1cccc(C(F)(F)F)c1
inactive: Potency [1] | Potency [2] | Potency [3] | outcome [4] | outcome [5] | Potency [6] | Potency [7] | Potency [8] | Potency [9] | Potency [10] | Potency [11] | Potency [12] | Potency [13] | Potency [14] | Potency [15] | Potency [17] | Potency [18] | Potency [19]

COc1cc(C)ccc1O
inactive: Potency [1] | Potency [2] | Potency [3] | outcome [4] | outcome [5] | Potency [6] | Potency [7] | Potency [8] | Potency [9] | Potency [10] | Potency [11] | Potency [12] | Potency [13] | Potency [14] | Potency [15] | Potency [18] | Potency [19]
